Screening data deposited in PubChem BioAssay by several laboratories.
A selection: hits, their analogues and other compounds. The true share with any hit is near 2.4%.
PERK inhibitor – inhibitors of human PERK kinase. AID 1416. 220,000 tested, 0.17% active. inhibition, % at 5.6 µM. CHO PERK-DD fusion, SEAP luminescence translation reporter;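 active = inhibition above the mean inhibition of all tested compounds plus 3 SD, set separately per screening campaign, cut at about 2.9% in these data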;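 note: PERK kinase domain activated by AP20187 dimerizer at 100 nM; 0% = DMSO with dimerizer and 100% = rapamycin at 8.4 µM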
Target sequence (Q9NZJ5 whole entry, looked up, the tested form may be a part): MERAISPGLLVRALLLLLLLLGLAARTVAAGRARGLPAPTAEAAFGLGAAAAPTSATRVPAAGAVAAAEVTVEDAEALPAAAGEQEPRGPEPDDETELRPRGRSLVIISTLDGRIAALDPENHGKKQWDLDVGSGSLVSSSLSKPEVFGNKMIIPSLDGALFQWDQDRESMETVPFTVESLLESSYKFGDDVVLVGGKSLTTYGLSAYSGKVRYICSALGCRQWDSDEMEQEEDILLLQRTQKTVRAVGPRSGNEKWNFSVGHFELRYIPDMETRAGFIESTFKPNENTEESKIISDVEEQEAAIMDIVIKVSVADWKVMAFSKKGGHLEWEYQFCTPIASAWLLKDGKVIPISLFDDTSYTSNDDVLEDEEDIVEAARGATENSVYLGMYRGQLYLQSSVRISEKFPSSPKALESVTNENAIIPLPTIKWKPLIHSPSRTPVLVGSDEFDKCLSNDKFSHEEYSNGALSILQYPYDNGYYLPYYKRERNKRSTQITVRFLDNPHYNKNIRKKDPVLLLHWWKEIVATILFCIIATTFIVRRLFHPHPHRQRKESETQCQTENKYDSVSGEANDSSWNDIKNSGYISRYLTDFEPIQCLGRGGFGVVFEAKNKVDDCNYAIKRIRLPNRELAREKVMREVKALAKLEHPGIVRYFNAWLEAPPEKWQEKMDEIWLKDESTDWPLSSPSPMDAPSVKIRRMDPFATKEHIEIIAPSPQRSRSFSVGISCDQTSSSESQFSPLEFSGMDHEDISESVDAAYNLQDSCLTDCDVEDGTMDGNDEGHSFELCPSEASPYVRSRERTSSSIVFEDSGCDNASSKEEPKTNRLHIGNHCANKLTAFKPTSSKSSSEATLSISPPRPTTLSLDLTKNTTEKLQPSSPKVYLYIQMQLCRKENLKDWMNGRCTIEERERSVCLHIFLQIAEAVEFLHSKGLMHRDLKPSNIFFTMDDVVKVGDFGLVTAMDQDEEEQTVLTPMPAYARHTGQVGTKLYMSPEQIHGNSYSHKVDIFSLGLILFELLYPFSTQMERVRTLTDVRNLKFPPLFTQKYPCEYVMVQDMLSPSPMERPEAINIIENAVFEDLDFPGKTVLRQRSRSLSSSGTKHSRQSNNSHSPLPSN
eIF4E 4G PPI – blocks eIF4E binding to eIF4G | 220,000 tested, 0.37% active | P63073+Q04637 | TR-FRET eIF4E-eIF4GI(517-606) binding, 2 h | AID 782 | inhibition, % at 21.7 µM;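 active = inhibition above about 30%, limit read from the data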;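 note: 0% = full FRET control wells and 100% = background wells lacking eIF4GI fragment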
PfM18AAP inh-1 – blocks P. falciparum M18 aspartyl aminopeptidase. 290,000 tested, 1.2% active. AID 1822. inhibition, % at 7.35 µM. recombinant PfM18AAP, H-Glu-NHMec fluorogenic cleavage;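 active = inhibition above the campaign mean inhibition over all tested compounds plus 3 SD, cut at about 28% in these data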;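 note: 0% = plate median of test compound wells and 100% = 2 mM ZnCl2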
PABP polyA inh – PABP-poly(A) binding inhibition; P11940; PABP-poly(A) RNA binding, fluorescence polarization; inhibition, % at 35 µM; 290,000 tested, 1% active;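 note: calls also rest on retests at 20 µM and on dose response follow-up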
MLLE-PAM2 inh – blocks PAM2 peptide binding to the PABP1 MLLE domain | inhibition, % at 20 µM | 360,000 tested, 0.36% active | P11940 | GST-MLLE / FITC-PAM2 fluorescence polarization; in the data active = inhibition above about 35%, passing the limit was not always enough;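 note: plate controls were DMSO wells with GST-MLLE for no effect and wells lacking GST-MLLE protein for full effect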
eIF4H inh – inhibitors of RNA binding by human eIF4H; eIF4H fluorescence polarization binding assay; inhibition, % at 35 µM; 290,000 tested, 0.94% active; AID 2012;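 note: calls also rest on retests at 20 µM and on dose response follow-up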
PfM18AAP inh-2 – confirmation of Plasmodium falciparum M18 aspartyl aminopeptidase inhibitors. inhibition, % at 7.35 µM. 2,400 tested, 28% active. shares compounds with PfM18AAP inh-1. recombinant PfM18AAP, H-Glu-NHMec fluorogenic cleavage. AID 2170;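 active = mean inhibition over replicate wells above the hit cutoff set for the earlier primary screen, cut at about 29% in these data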;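 note: 0% = median of test compound wells and 100% = 2 mM ZnCl2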
CTSL1 confirm – Cathepsin L (human) inhibition, confirmation; purified cathepsin L1, Z-Leu-Arg-MCA fluorescence; shares compounds with PfM18AAP inh-1; inhibition, % at 5.96 µM; AID 2178; 2,400 tested, under 10 active;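 active = average inhibition across replicates above the hit cutoff set in the earlier primary screen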;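 note: 0% = median of test compound wells and 100% = Z-Phe-Ala-diazomethylketone 1 µM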
* = called active by the depositor; ? = inconclusive; . = not tested or not shown. Unless noted, the rule behind the calls is not given here.

SMILES	PERK inhibitor	eIF4E 4G PPI	PfM18AAP inh-1	PABP polyA inh	MLLE-PAM2 inh	eIF4H inh	PfM18AAP inh-2	CTSL1 confirm
CCCn1c(N/N=C(C)\C=C\c2ccccc2)nc2c1c(=O)[nH]c(=O)n2C	0	0	44*	0	.	-9	-20	3
Cc1[nH]c(=O)c(C#N)c2c1COC(C)(C)C2	2	6	0	-3	0	-6	.	.
Cc1ccccc1NC(=O)c1ccc(Cn2cc([N+](=O)[O-])cn2)o1	0	1	-5	8	4	2	.	.
S=c1[nH]nc(-c2ccco2)n1/N=C/c1cccc(Cl)c1Cl	0	10	15	7	-37	12	.	.
COc1cc(Cl)c(C)cc1NC(=S)NN	0	0	32*	2	8	9	21	-6
O=C(N/N=C/c1ccc([N+](=O)[O-])o1)C1CCCC1	.	.	17	14	12	23	.	.
COc1ccc(/C=N/NS(=O)(=O)c2ccc(F)cc2)cc1COc1cc(F)ccc1[N+](=O)[O-]	1	-4	65*	-8	9	0	-44	4
Nc1nc(C23CC4CC(CC(C4)C2)C3)[nH]c(=O)n1	-1	4	-16	0	6	-4	.	.
CCOc1ccc(S(=O)(=O)N2CCN(CC(O)COc3cccc([N+](=O)[O-])c3)CC2)cc1 (centres undefined)	.	.	5	10	8	7	.	.
CC(C)(CC(=O)O)CC(=O)Nc1ccc2c(c1)ncn2CCc1ccccc1	.	.	3	8	-7	-4	.	.
Cc1c(Br)c(O)c(Br)c2sc(=O)oc12	1	8	36*	35	-6	41	-34	0
COc1ccc(/C=N\NC(=O)c2cc(O)c(O)c(O)c2)cc1COc1ccc(C(=O)OCC(C)C)cc1	.	.	32*	6	-5	20	-7	-1
Cc1ccc(C(=O)N2CCN(Cc3ccccc3)CC2)cc1S(=O)(=O)N1CCOCC1	.	.	.	.	6	.	.	.
Cc1cc(N/N=C/c2ccccc2O)nc(-c2ccccc2O)n1	0	3	42*	11	-4	-3	40*	9
COc1cc(/C=N/Nc2nc3ccccc3o2)cc(OC)c1O	1	-1	43*	3	-16	14	23	4
CC/C(Cc1ccccc1)=N\NC(=O)c1cc([N+](=O)[O-])cc([N+](=O)[O-])c1	0	3	41*	15	11	0	11	2
CN1CCN(C(=O)c2sc(=S)n(-c3ccccc3)c2N)CC1	-1	1	49*	9	4	3	17	6
O=C(NCCc1cn2ccccc2n1)C1CCCCC1	2	3	-1	-6	16	1	.	.
C=CCn1c(COc2ccccc2)nnc1SCc1ccc(C#N)cc1	0	-7	6	14	-28	-11	.	.
CC1=CC(C)(C)N(C(=O)CSc2ncn[nH]2)c2ccccc21	-1	-4	54*	-4	-10	13	-42	2
COc1ccc(NC(=O)NNC(=O)c2cc3occc3n2C)c(OC)c1	.	.	61*	-9	2	-18	38*	2
CC1(C(=O)NS(=O)(=O)c2ccccc2Cl)CCN1C(=O)COc1ccc(Cl)cc1 (centres undefined)	.	.	.	.	-7	.	.	.
CCOc1ccc(NC(=O)c2sc3nc(N4CCOCC4)c4c(c3c2N)CCCC4)cc1	.	.	43*	9	21	-7	15	5
C=CCn1c(SCC(=O)c2ccc(O)c(O)c2)nnc1-c1ccccc1OC	1	0	49*	12	-8	3	34*	1
COC(=O)c1ccc(C(=O)OC)c(=O)[nH]1	1	0	18	17	5	1	-62	3
SMILES	PERK inhibitor	eIF4E 4G PPI	PfM18AAP inh-1	PABP polyA inh	MLLE-PAM2 inh	eIF4H inh	PfM18AAP inh-2	CTSL1 confirm
COc1ccc(-c2nc3ccccc3c(=O)n2NC(=S)N(C)C)cc1	1	7	36*	8	33	4	33*	2
COC(=O)COc1ccc(/C=N/NS(=O)(=O)c2ccccc2)cc1	.	.	4	-3	-51	-6	.	.
CNC(=S)NNc1nc(C)cc(C)n1	-1	-3	68*	-3	-5	3	48*	0
CCOc1ccc2[nH]cc(C(=O)O)c(=O)c2c1	1	-15	51*	3	7	-4	-36	1
Oc1ccc(/C=N/N=C/c2ccc(O)cc2)cc1	0	1	-7	7	-1	8	.	.
Nc1nc(SCC(=O)Nc2ccc([N+](=O)[O-])cc2Br)n[nH]1	0	1	-3	12	10	-2	.	.
COc1ccc(N2C(=O)CCC2(C#N)c2ccc(Br)cc2)cc1 (centres undefined)	0	1	-3	-8	11	-3	.	.
COc1cc(C2Nc3ccc4ncccc4c3C3=C2C(=O)CC(C)(C)C3)cc(OC)c1O (centres undefined)	-2	2	8	32	20	33	.	.
O=S(=O)(NNc1ccc(Cl)nn1)c1ccc(F)cc1	0	-4	69*	1	-18	2	64*	1
COc1cccc2cc(C(=O)Nc3ccccc3C)/c(=N/O)oc12	.	.	49*	-7	-10	1	-21	1
Nn1c(Cc2cccc3ccccc23)n[nH]c1=S	1	4	32*	9	-4	12	-5	2
N#Cc1c(C(F)(F)F)cc(-c2ccco2)nc1SCc1ccncc1	1	2	44*	2	-35	1	-43	7
CCc1noc(C)c1C(=O)N1CCN(S(=O)(=O)c2ccc(Br)cc2Cl)CC1	.	.	.	.	2	.	.	.
NC(=O)c1sc(=S)n(-c2ccc(Br)cc2)c1N	1	2	38*	2	20	-10	-41	0
Cc1ccccc1C1=C/C(=C(\SS/C(C(=O)c2ccc(OCC(=O)O)c(Cl)c2Cl)=C2\C=C(c3ccccc3C)SS2)C(=O)c2ccc(OCC(=O)O)c(Cl)c2Cl)SS1	.	.	.	.	2	.	.	.
Cc1cc(N/N=C\c2ccccc2)nc(-c2ccccc2O)n1	-1	3	11	2	-4	7	.	.
CCN(CC)c1ccc(NS(=O)(=O)c2ccc(OC)cc2)cc1	0	7	32*	-1	9	-1	-27	1
CC1(C)CC(=O)C/C(=N\NC(=S)NCc2ccccc2)C1	0	-3	43*	21	-14	-1	38*	2
CCN(CC)C(=O)C1=C(C)N(Cc2ccccc2)C(=O)C(CC(=O)NCCCN(C)C)C1 (centres undefined)	.	.	.	.	4	.	.	.
S=C(N/N=C/c1ccccc1)N1CCOCC1	0	-32	34*	-8	-11	10	-40	35*
O=C(CSc1nnc(CNc2ccc(Cl)cc2)o1)Nc1nc2c(s1)CCCC2	0	6	13	0	-2	9	.	.
COc1ccc(NC(=S)c2ccc3ccccc3n2)cc1	.	.	47*	-1	38*	-12	4	-5
CC(C)CCNC(=S)Nc1ccccn1	0	7	33*	-9	-26	-9	6	2
